Bioassay records as filed in PubChem.
PrP UTR inh – inhibition of PrP 5' UTR reporter expression | cell-based PrP 5' UTR mRNA reporter, plate reader | inhibition, % (concentration not given with the values) | 340,000 tested, 0.35% active | AID 488862, 2010; in the data active = inhibition above about 52%
PfHsp40 yeast – rescue of yeast from PfHsp40 toxicity, primary screen, S. cerevisiae, ATP luminescence | S. cerevisiae expressing PfHsp40, growth rescue | growth rescue, % at 12.5 µM | 340,000 tested, 0.68% active; in the data active = growth rescue above about 28%, passing the limit was not always enough;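 note: yeast W303a lacking pdr1 and pdr3 grown in galactose medium; growth measured after three days at 30 °C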
PrPC surface inh – inhibitors of human cell surface prion protein PrPC, primary screen, cell-based, TR-FRET. TR-FRET read-out. inhibition, % at 13.8 µM. AID 720596, 2013. 370,000 tested, 0.43% active. Major prion protein (Homo sapiens), P04156; in the data active = inhibition above about 24%
PriA SSB inh – inhibitors of Klebsiella pneumoniae PriA binding to SSB C-terminal tail, primary screen, biochemical, AlphaScreen. 430,000 tested, 0.6% active. AID 1272365, 2023. AlphaScreen SSBct-PriA binding, biotinylated peptide. inhibition, % at 33 µM. PriA–SSB C-terminal tail interaction (Klebsiella pneumoniae); in the data active = inhibition mostly above about 37%, no sharp cut-off; inactive = mostly below about 20%
MazEF act – activators of E. coli MazEF toxin-antitoxin RNase, primary screen, biochemical, fluorescence, uHTS; 350,000 tested, 0.32% active; activation, % at 20 µM; Endoribonuclease toxin MazF (Escherichia coli (strain K12)), P0AE70; AID 504720, 2011; FAM/BHQ RNA-DNA oligo cleavage fluorescence, 5 h; in the data active = activation above about 50%
Target sequence (P0AE70 whole entry, looked up): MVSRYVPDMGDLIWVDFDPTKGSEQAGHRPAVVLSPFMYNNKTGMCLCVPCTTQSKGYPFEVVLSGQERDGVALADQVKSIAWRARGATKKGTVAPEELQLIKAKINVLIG
PrP 5UTR single – prion 5' UTR mRNA inhibition, cherry-pick retest; cell-based prion protein 5' UTR reporter, plate reader; inhibition, % at 2.5 µM; 1,100 tested, 48% active; shares compounds with PrP UTR inh; AID 504592, 2011; in the data active = inhibition above about 54%
Hits are given with their value; n = inactive; x = no result shown. Rows were chosen to be rich in hits. Some 1.8% of all compounds tested hit in one or more screens of this group.

SMILES	PrP UTR inh	PfHsp40 yeast	PrPC surface inh	PriA SSB inh	MazEF act	PrP 5UTR single
CC(C)(C)c1ccc(C(=O)O/N=C(\N)c2ccccn2)cc1	77	n	n	n	n	75
O=C(c1cc(C2CCCCN2C(=O)OCCF)on1)N1CCOCC1 (centres undefined)	x	x	n	x	x	x
CCN(CC)c1ccc2cc(-c3nc4ccccc4[nH]3)c(=O)oc2c1	58	n	x	n	x	66
CCOC(=O)c1sc(N)c(C(=O)OCC)c1COC(=O)C1CC(=O)N(Cc2ccco2)C1 (centres undefined)	n	n	n	n	n	x
CCc1ccc(NC(=O)CN(N=Nc2nonc2C)c2nonc2C)cc1	n	n	n	n	n	x
Cc1cc(/C=N/Nc2ncnc(N)c2[N+](=O)[O-])c(C)n1-c1ccccc1	77	n	n	n	n	78
COc1ccc(S(=O)(=O)/N=C2\C=C(Nc3ccc(O)cc3)C(=O)c3ccccc32)cc1	n	n	56	x	n	x
Cc1nc(N)nc(N)c1-c1ccc(Cl)c(Cl)c1	58	n	n	n	n	n
Cc1oc2cc(OC(=O)N3CCOCC3)ccc2c(=O)c1-c1ccc(Cl)cc1	x	x	x	n	x	x
O=C(CCCS(=O)(=O)Cc1ccccc1)Nc1nc(-c2ccc(Cl)cc2Cl)cs1	x	x	x	n	x	x
COC(=O)c1ccc(C(=O)N2CCSC2c2cccc(F)c2)cc1 (centres undefined)	x	x	x	n	x	x
CCOc1cccc2sc(NCCCN3CCOCC3)nc12	x	x	x	n	x	x
Cc1ccc(C(=O)Nc2ncc([N+](=O)[O-])s2)cc1	71	n	n	n	n	73
NC(=O)c1nc(C2CCCCC2)nc2c1[nH]c(=O)n2-c1ccc(F)cc1	n	n	n	n	86	x
Cc1ccc(C(=O)O/N=C(\N)c2ccccn2)cc1C	87	n	n	n	n	77
CNC(=O)Oc1ccc(-c2cn3cc(C)ccc3n2)cc1	57	n	n	n	n	54
COC(=O)c1c(SCC(=O)NC2CCCCC2)[nH]c2ccccc2c1=O	n	n	n	n	n	x
O=[N+]([O-])c1ccc(O)c(/C=N/Nc2ccccn2)c1	54	308	n	x	n	58
Cc1ccc(CN2CCCCC(NC(=O)c3ccc(F)cc3)C2=O)cc1 (centres undefined)	x	x	n	x	x	x
Cc1cccc(C(=O)NCN2CCN(c3ccccc3C#N)CC2)c1	82	n	n	n	n	n
CN1C(CCl)Nc2cc(Cl)c(S(N)(=O)=O)cc2S1(=O)=O (centres undefined)	77	n	n	n	n	n
O=C(c1ccccc1C(=O)N(c1ccccc1)c1ccccc1)N1CCCCC1	n	n	n	n	n	x
Clc1ccccc1-c1nn2c(-c3ccccn3)nnc2s1	n	n	n	n	n	x
CCc1ccc(CNC=CC(=O)c2ccc(Br)cc2)cc1	x	x	x	n	x	x
O=C(NC1CCCCC1)N(Cc1nc2ccccc2c(=O)[nH]1)C1CCCCC1	n	n	n	n	n	x
SMILES	PrP UTR inh	PfHsp40 yeast	PrPC surface inh	PriA SSB inh	MazEF act	PrP 5UTR single
O=C1NC(c2ccccc2)=C(c2nc3ccccc3s2)C(c2ccc(O)cc2)N1 (centres undefined)	n	n	x	n	n	x
Cc1ccc2nc(-c3ccc4c(c3)OCCO4)cn2c1	89	n	n	n	n	79
CC(C)Cn1c(-c2cccc(S(=O)(=O)N3CCOCC3)c2)n[nH]c1=S	77	n	n	n	n	n
Cc1cccc(C(=O)O/N=C(\N)c2ccccn2)c1	56	n	n	n	n	75
O=C(NCc1ccccc1Cl)c1ccc[nH]1	77	n	n	n	n	n
O=C(c1nnsc1S(=O)(=O)c1ccc(Cl)cc1)N1CCOCC1	n	n	n	n	n	x
CCCC12CN3CC(CCC)(CN(C1)C3c1ccccn1)C2=O (centres undefined)	n	n	n	58	n	x
C[C@H]1CCCC=C[C@@H]2C[C@H](O)C[C@H]2[C@H](O)/C=C/C(=O)O1	x	x	x	n	x	x
Cc1ccc2oc(/N=C(\N)NC(=O)C(C)(C)C)nc2c1	90	n	n	x	n	85
